sPLA2-III inh = Blocks human group III sPLA2 activity. AID 743126. inhibition, % at 12.2 µM. hit rate 0.56% among 370,000. QFRET BODIPY PC-A2 liposome hydrolysis, fluorescence. Q9NZ20;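 active = inhibition above mean plus 3 SD of compounds lying within the high and low control bounds, cut at about 19% in these data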;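 also: 0% = median of test compound wells and 100% = no enzyme DMSO wells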
PLCb3 inh = blocks human PLC-beta3 enzyme activity. inhibition, % at 12.2 µM. Q01970. hit rate 0.18% among 370,000. Purified PLC-beta3, fluorogenic substrate, fluorescence. AID 720704; in the data active = inhibition above about 11%;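 also: 0% = median of compound wells on plate and 100% = full blocker control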
ADAM10 inh = inhibits human ADAM10 | O14672 | recombinant ADAM10, EDANS/DABCYL FRET peptide cleavage, 3 h | inhibition, % at 7 µM | hit rate 0.62% among 370,000 | AID 720582;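 active = inhibition above a per-campaign cutoff equal to the mean of compounds falling between control-based bounds plus 3 SD, cut at about 20% in these data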;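 also: 0% = DMSO wells while the 100% control is not disclosed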
Target sequence (O14672 214-748 limits assumed): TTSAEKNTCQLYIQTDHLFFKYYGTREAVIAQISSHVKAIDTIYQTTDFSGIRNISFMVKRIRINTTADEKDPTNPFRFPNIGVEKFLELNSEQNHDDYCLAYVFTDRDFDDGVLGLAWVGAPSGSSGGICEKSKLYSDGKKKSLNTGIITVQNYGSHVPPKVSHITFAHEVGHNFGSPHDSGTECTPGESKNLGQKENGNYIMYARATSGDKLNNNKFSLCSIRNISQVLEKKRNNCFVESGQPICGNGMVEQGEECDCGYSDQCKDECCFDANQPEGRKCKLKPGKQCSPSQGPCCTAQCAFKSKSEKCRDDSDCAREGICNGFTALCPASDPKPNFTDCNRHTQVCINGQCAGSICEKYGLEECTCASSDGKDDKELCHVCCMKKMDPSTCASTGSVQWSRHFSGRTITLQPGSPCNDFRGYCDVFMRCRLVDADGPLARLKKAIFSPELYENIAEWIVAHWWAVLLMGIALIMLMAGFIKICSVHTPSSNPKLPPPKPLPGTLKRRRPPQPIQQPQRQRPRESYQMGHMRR
PLCg1 inh = blocks human PLC-gamma1 enzyme activity. P19174. purified PLC-gamma1, fluorogenic substrate, fluorescence. inhibition, % at 12.2 µM. hit rate 0.84% among 370,000. AID 720700; in the data active = inhibition above about 9.5%
ADAM17 inh = inhibits human ADAM17; hit rate 0.83% among 370,000; inhibition, % at 6.95 µM; P78536; AID 720648; recombinant ADAM17, EDANS/DABCYL FRET peptide cleavage;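 active = inhibition above the mean of compounds lying between control limits plus 3 SD, set per campaign, cut at about 8.5% in these data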;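 also: 0% = DMSO-only wells as the low control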
KLK7 zymogen act = activates the human kallikrein-7 zymogen | activation, % at 7 µM | AID 652039 | purified proKLK7, EDANS-DABCYL substrate fluorescence; 100% is mature enzyme control, 0% vehicle | hit rate 0.9% among 370,000;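 active = activation above the mean of all tested compounds plus 3 SD, computed per campaign excluding outliers beyond control limits, cut at about 13% in these data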
KLK7 act conf = confirmation of human kallikrein-7 zymogen activators | shares compounds with KLK7 zymogen act | AID 686949 | purified proKLK7, EDANS-DABCYL substrate fluorescence; scaled: vehicle 0, mature enzyme 100 | activation, % at 7 µM | hit rate 68% among 3,200;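 active = activation, as change over the incubation, above the mean of all tested compounds plus 3 SD, cut at about 13% in these data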
EDANS interfere = fluorescence interference counter-screen for KLK7 activators | shares compounds with KLK7 zymogen act | EDANS-DABCYL substrate fluorescence interference, no enzyme, 4 h; solvent 0%, active enzyme control 100% | activation, % at 7 µM | hit rate 80% among 3,200;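 active = activation above the all-compound mean plus 3 SD, ignoring values outside control-based bounds, cut at about 4.8% in these data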;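 also: value is the 4 h activation minus the activation read at time zero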
K7 EDANS ctr = counter-screen for kallikrein-7 activators: EDANS-DABCYL interference, dose response; shares compounds with KLK7 zymogen act; EDANS-DABCYL peptide fluorescence interference, no enzyme; EC50, µM; hit rate 20% among 250; AID 720493;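 active = compounds that raise the fluorescence signal in this interference counterscreen, with EC50 at or below 10 µM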;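 also: intact quenched peptide substrate alone read at 355 nm excitation and 520 nm emission; signal is fluorescence gain from T0 to T4 after four hours at room temperature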
* = called active by the depositor; i = inactive; nt = no result shown; ! = a repeat was not active. The list is not random: actives were taken first. Their share in the collection is about 3.4%.

SMILES | sPLA2-III inh | PLCb3 inh | ADAM10 inh | PLCg1 inh | ADAM17 inh | KLK7 zymogen act | KLK7 act conf | EDANS interfere | others
CCC1SC2=NC(C)=C(C(=O)OCC(C)C)C(/C=C/c3ccccc3OC)N2C1=O (stereo not given) | -13 | -3 | 3 | 0 | 2 | 0 | nt | nt
COC(=O)[C@]12C[C@H](CC(=O)NCc3cccs3)C(=O)N(Cc3ccc(Cl)cc3Cl)C1=C[C@H](COCc1ccccc1)O[C@@H]2C | -16 | 1 | 14 | 1 | 7 | 0 | nt | nt
CSc1ccc(/C=C/C(=O)OCC(=O)NC(C)C)cc1 | 6 | -420 | i | -405 | -426 | 22* | 17* | 18*
Cc1cc(=O)oc2cc(OC(=O)C3CCN(C(=O)c4ccc(F)cc4)CC3)ccc12 | 5 | i | i | i | i | 14* | 427* | 378*
O=C(NCCc1ccccc1)OCc1cn(-c2cccc(C(F)(F)F)c2)nn1 | -4 | -5 | 5 | 0 | 2 | 0 | nt | nt
CCCCC(=O)Nc1ccc(C(=O)NCC2COc3ccccc3O2)cc1 (stereo not given) | -8 | 2 | 3 | 4 | 3 | 1 | nt | nt
Cn1cc(-c2cccc3[nH]cc(-c4ccccc4)c23)c2ccccc21 | -26 | -8 | -6 | -5 | -1 | -1 | nt | nt
O=C(O)c1cc(-c2cccc(Cl)c2)nc2nc(N3CCCCC3)sc12 | -8 | -382 | i | -321 | i | 26* | 31* | 31*
Cc1cc(=O)oc2cc(OC(=O)CCCCCN3C(=O)c4ccccc4C3=O)ccc12 | -1 | -338 | i | -289 | -390 | 63* | 405* | 336*
Oc1cnc2ccccc2c1CN1CCOCC1 | 8 | -94 | -222 | -71 | -71 | 15* | 5 | 6.9*
CCCc1cc(NCCCCO)n2c(nc3ccccc32)c1C#N | -4 | i | i | i | i | 25* | -20 | -12
O=C1c2ccccc2NC(c2cccs2)N1NS(=O)(=O)c1ccccc1 (stereo not given) | 7 | -327 | -422 | -263 | -160 | 36* | 5 | 4.5*
COc1ccccc1C1C2=C(CC(C)(C)CC2=O)Nc2nnnn21 (stereo not given) | 1 | -1 | -28 | -5 | -7 | 15* | 22* | 20*
O=C(CSc1nnc(-c2ccccc2F)n1Cc1ccco1)Nc1ccccc1-c1ccccc1 | -4 | -2 | 2 | 1 | 2 | 0 | nt | nt
COC(=O)[C@]12C[C@H](CC(=O)NCc3ccc(OC)c(OC)c3)C(=O)N(Cc3ccccc3)C1=C[C@H](COCc1ccccc1)O[C@@H]2C | -6 | 2 | 12 | 3 | 0 | 0 | nt | nt
CCOC(=O)Cn1cc(CN2C(C(=O)OC)CN(Cc3ccc(C)cc3)CCS2(=O)=O)nn1 (stereo not given) | 0 | 0 | 6 | -3 | 2 | 1 | nt | nt
COc1cc(Cn2c3ccc(NC(=O)CCc4ccccc4)cc3c(=O)n2C)ccc1F | -3 | -254 | i | -200 | -294 | 10 | nt | nt
c1ccc(C2Nc3ccccc3-c3nc4ccccc4n32)nc1 (stereo not given) | 2 | i | i | -479 | -397 | 36* | 14* | 16*
CCOC(=O)c1cc2c(s1)-c1c(C)cccc1OC2 | 1 | -378 | i | -298 | -142 | -162 | nt | nt
Cc1ccccc1N1C(=O)c2cccc3c(N(C)CCO)ccc(c23)C1=O | -44 | -221 | -128 | -166 | -42 | 13* | 9 | 10*
CCN(c1ccc(OC)cc1)S(=O)(=O)c1nnc(NC(=O)C(C)C)s1 | 9 | -3 | 2 | -9 | -7 | 0 | nt | nt
CCOC(=O)C1CCN(C(=O)c2cc3c(=O)n4ccccc4nc3n2C)CC1 | 17 | i | i | i | i | 78* | 64* | 64*
CCC(=O)c1cc2c(C)cc(=O)oc2c(C)c1OC(=O)C(C)C | -2 | -52 | -21 | -46 | -5 | 139* | 155* | 179*
CN(C)c1ccccc1-c1cc(NC=O)c2ncc(-c3cccc(C(F)(F)F)c3)n2c1 | -410 | i | -95 | i | -30 | 107* | 178* | 144*
Cc1cc(Br)ccc1NC(=O)CCSc1ccccc1 | -10 | -2 | 2 | -2 | -2 | -1 | nt | nt
SMILES | sPLA2-III inh | PLCb3 inh | ADAM10 inh | PLCg1 inh | ADAM17 inh | KLK7 zymogen act | KLK7 act conf | EDANS interfere | others
CCOC(=O)c1cc2c(=O)n3cccc(C)c3nc2n(CC2CCCO2)c1=NC(C)=O (stereo not given) | -6 | -196 | i | -150 | -252 | 15*! | 6 | 7.0*
COc1ccc(C(=O)CC2OC(=O)c3c2ccc(OC)c3OC)cc1 (stereo not given) | -1 | -211 | -25 | -153 | -8 | 55* | 59* | 79*
O=c1c2cc(N3CCOCC3)ccc2[nH]c(=S)n1CC1CCCO1 (stereo not given) | 11 | i | -120 | i | -48 | 32* | -16 | 4.7*
Cc1cc(C)c2c(n1)nn1c(NCCN3CCOCC3)cc(C)nc21 | 3 | i | i | i | i | 33* | 40* | 32* | K7 EDANS ctr=>69
COc1ccc(-c2ccc3nnc(SCC(=O)N4CCCC4)n3n2)cc1 | 1 | i | -368 | i | -120 | 15* | 17* | 13* | K7 EDANS ctr=>70
COc1cccc(N2CCN(C(=O)CCn3nnc4ccccc43)CC2)c1 | 1 | 1 | 2 | 2 | 3 | 1 | nt | nt
Nc1ccccc1-c1nc2ccccc2[nH]1 | 10 | i | i | i | i | 69* | -2 | 1
NC(c1csc(Nc2nncc3ccccc23)n1)c1ccccc1Cl (stereo not given) | 15 | -110 | -7 | -78 | 5 | 0 | nt | nt
O=C(CSc1nc2nc(-c3cccs3)cc(C(F)(F)F)c2c(=O)[nH]1)C(F)(F)F | -9 | i | i | i | i | 67* | 278* | 260*
COc1ccc(NC(=O)c2cccc(NC(=O)C(C)C)c2)c([N+](=O)[O-])c1 | 9 | 1 | 2 | 0 | -4 | 0 | nt | nt
CC(=O)Oc1ccc2c(C)cc(=O)[nH]c2c1 | 2 | -240 | -434 | -209 | -139 | 179* | 343* | 302*
COc1cc2c(cc1OC)CN(CC(=O)Nc1ccc(S(=O)(=O)N(C)C)cc1)CC2 | -6 | -32 | -15 | -25 | -7 | 2 | nt | nt
CCN(CC)C(=O)CNC(=O)Cc1ccc(Cl)cc1 | -2 | 1 | -2 | 2 | -4 | 0 | nt | nt
O=C(Nc1ccc(C(F)(F)F)cc1)OC1CCC12CCCCC2 (stereo not given) | 9 | 1 | -1 | 1 | 0 | 0 | nt | nt
CCOC(=O)N(C)[C@H]1C[C@H]2c3[nH]c4ccccc4c3CCN2C(=O)[C@H]1[C@H](C)O | 9 | i | i | i | i | 50* | 8 | 5.9*

Compound activity: PubChem BioAssay, The Scripps Research Institute Molecular Screening Center
